This is an account of results in PubChem BioAssay.

Several values for one entry are separate records, joined by “and”; a condition that tells them apart may be missing. Equal entries are not always repeated. Activity calls are given as the source filed them.

Assay [1] is described as follows: optical density shifts of acrAB sulA E. coli – strain DRC41, OD650, 48 h, E. coli filamentation inducer project, primary screen (AID 1152).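 Further: E. coli MC1000 strain DRC41 lacking acrAB efflux pump and sulA.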 The following applies: higher = more signal, called active from +8 up or from −8 down.
The nature of assay [2]: probe aLefty1 binding on compound microarray – biochemical, small-molecule microarray, 635/667 nm fluorescence, primary screen (AID 1153).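 Further: score merges spot fluorescence with signal-to-noise ratio from the scanned slide images.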 The following applies: higher = more signal.
A short description of assay [3]: plasmodial surface anion channel blockers, osmotic lysis – cell-based, P. falciparum Indochina, OD700, 1 h, primary screen (AID 1154). The settings on record: P. falciparum Indochina infected RBC osmotic lysis, higher = more signal, called active from +8 up or from −8 down.
Assay [4] can be described thus: plasmodial surface anion channel blockers, osmotic lysis – cell-based, P. falciparum Indochina, OD700, 2 h, primary screen (AID 1155).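 Further: lysis reports solute entry through the parasite surface anion channel PSAC.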 The following applies: P. falciparum Indochina infected erythrocytes, higher = more signal, called active from +8 up or from −8 down.
A short description of assay [5]: changes in parasitized red cell lysis, either direction – P. falciparum Indochina, OD700, 3 h, PSAC antagonist project, primary screen (AID 1156). The following applies: P. falciparum-infected erythrocytes, osmotic lysis, higher = more signal, called active from +8 up or from −8 down.
A short description of assay [6]: plasmodial surface anion channel blockers, osmotic lysis – cell-based, P. falciparum Indochina, OD700, 18 h, primary screen (AID 1157). The settings on record: P. falciparum Indochina infected erythrocytes, osmotic lysis OD700, 18 h; higher = more signal, called active from +8 up or from −8 down.
Assay [7] can be described thus: S6 kinase pathway phospho-S6 level changes – cell-based, A549, cytoblot, luminescence, serum-stimulated, primary screen (AID 1158).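 Further: serum-stimulated A549 lung adenocarcinoma cells; signal is phosphorylated S6 detected by cytoblot immunostaining with HRP secondary.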 The settings on record: 5 h, higher = more signal.
Assay [8] deals with NADPH oxidase 2 (Homo sapiens) (UniProt P04839). In words: compounds shifting NOX2 Amplex Red fluorescence – cell-based, HEK293-NOX2, PMA-stimulated, NOX inhibitor project, primary screen (AID 1159). Further: test concentration not given here. The following applies: 45 min, higher = more signal, called active from +8 up or from −8 down.
Assay [9] deals with NADPH oxidase 4 (Homo sapiens) (UniProt Q9NPH5). Kind of assay: compounds shifting NOX4 Amplex Red fluorescence – cell-based, HEK293-NOX4, tetracycline-induced, NOX inhibitor project, primary screen (AID 1160). The settings on record: HEK293-NOX4, Amplex Red H2O2 fluorescence, 45 min; higher = more signal, called active from +8 up or from −8 down.
Assay [10] addresses NADPH oxidase 5 (Homo sapiens) (UniProt Q96PH1). In words: compounds shifting NOX5 Amplex Red fluorescence – cell-based, HEK293-NOX5, NOX inhibitor project, primary screen (AID 1161). The following applies: HEK293-NOX5, ionomycin, 45 min, higher = more signal.
Assay [11] in a line: compound effects on lung adenocarcinoma cell viability – A549, calcein-AM fluorescence, 48 h, basal, profiling panel (AID 1162). Further: test concentration not given here. The following applies: higher = more signal.
Assay [12] in a line: compound effects on differentiated 3T3-L1 adipocyte viability – cell-based, 3T3-L1 adipocytes, calcein-AM fluorescence, 48 h, basal, profiling panel (AID 1163). Further: test concentration not given here. The settings on record: 3T3-L1 adipocytes viability, higher = more signal.
A short description of assay [13]: compound effects on hepatocellular carcinoma cell viability – HepG2, calcein-AM fluorescence, 48 h, basal, profiling panel (AID 1164). Further: test concentration not given here. The settings on record: higher = more signal.
Assay [14] in a line: compound effects on multiple myeloma cell viability – MM1S, calcein-AM fluorescence, 48 h, basal, profiling panel (AID 1165).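 Further: viability of MM1S multiple myeloma cells under basal unstimulated conditions; test concentration not given here.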 The settings on record: higher = more signal.
Assay [15] is described as follows: calcein-AM signal in unstimulated myeloma cells – cell-based, calcein-AM fluorescence, 48 h, PK04 Diversity Set, profiling panel (AID 1166).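 Further: cells grown under basal conditions without added stimulus; test concentration not given here.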 The following applies: RPMI8226 myeloma viability, higher = more signal.
A short description of assay [16]: JC-1 mitochondrial signal, unstimulated HepG2 cells – cell-based, JC-1 fluorescence, 24 h, 100 nL compound, profiling panel (AID 1167). Further: test concentration not given here. The following applies: HepG2 mitochondrial potential, higher = more signal.
A short description of assay [17]: JC-1 mitochondrial signal, unstimulated adipocytes – cell-based, JC-1 fluorescence, 3T3-L1 adipocytes, 24 h, 100 nL compound, profiling panel (AID 1168). Further: test concentration not given here. The following applies: JC-1 mitochondrial fluorescence, higher = more signal, called active from +8 up or from −8 down.
Assay [18] can be described thus: JC-1 mitochondrial signal, unstimulated myeloma cells – cell-based, JC-1 fluorescence, RPMI8226, 24 h, 100 nL compound, profiling panel (AID 1169). Further: test concentration not given here. The settings on record: JC-1 mitochondrial potential fluorescence, higher = more signal.
Assay [19] in a line: JC-1 mitochondrial signal, unstimulated MM1S myeloma – cell-based, JC-1 fluorescence, 24 h, 100 nL compound, profiling panel (AID 1170). Further: test concentration not given here. The following applies: MM1S mitochondrial potential, higher = more signal.
Assay [20] can be described thus: resazurin metabolic signal in A549 cells – cell-based, resazurin fluorescence, 24 h, PK04 Diversity Set, profiling panel (AID 1171). Further: test concentration not given here. The settings on record: A549 viability, higher = more signal, called active from +8 up or from −8 down.

Chain of NADPH oxidase 5 (Homo sapiens) (Q96PH1 whole entry, looked up): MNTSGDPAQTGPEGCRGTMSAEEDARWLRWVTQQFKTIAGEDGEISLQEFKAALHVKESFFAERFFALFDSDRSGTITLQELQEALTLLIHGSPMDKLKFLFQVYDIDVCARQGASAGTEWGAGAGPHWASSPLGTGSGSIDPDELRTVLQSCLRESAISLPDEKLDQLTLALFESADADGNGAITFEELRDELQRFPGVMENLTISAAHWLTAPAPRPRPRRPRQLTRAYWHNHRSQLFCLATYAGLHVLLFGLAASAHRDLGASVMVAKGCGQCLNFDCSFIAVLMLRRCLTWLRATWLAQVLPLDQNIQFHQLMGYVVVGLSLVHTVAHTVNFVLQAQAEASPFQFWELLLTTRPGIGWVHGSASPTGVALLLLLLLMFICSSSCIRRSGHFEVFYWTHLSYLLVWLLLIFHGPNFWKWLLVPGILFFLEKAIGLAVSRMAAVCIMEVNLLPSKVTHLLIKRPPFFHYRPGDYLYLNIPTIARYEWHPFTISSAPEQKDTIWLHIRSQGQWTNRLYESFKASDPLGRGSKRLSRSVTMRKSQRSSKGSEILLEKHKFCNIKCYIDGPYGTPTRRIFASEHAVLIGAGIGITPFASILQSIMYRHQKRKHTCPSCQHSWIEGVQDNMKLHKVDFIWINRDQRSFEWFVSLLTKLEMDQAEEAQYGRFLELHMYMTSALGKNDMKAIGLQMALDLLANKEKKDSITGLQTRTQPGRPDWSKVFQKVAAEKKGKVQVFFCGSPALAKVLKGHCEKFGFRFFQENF
Chain of NADPH oxidase 4 (Homo sapiens) (Q9NPH5 whole entry, looked up): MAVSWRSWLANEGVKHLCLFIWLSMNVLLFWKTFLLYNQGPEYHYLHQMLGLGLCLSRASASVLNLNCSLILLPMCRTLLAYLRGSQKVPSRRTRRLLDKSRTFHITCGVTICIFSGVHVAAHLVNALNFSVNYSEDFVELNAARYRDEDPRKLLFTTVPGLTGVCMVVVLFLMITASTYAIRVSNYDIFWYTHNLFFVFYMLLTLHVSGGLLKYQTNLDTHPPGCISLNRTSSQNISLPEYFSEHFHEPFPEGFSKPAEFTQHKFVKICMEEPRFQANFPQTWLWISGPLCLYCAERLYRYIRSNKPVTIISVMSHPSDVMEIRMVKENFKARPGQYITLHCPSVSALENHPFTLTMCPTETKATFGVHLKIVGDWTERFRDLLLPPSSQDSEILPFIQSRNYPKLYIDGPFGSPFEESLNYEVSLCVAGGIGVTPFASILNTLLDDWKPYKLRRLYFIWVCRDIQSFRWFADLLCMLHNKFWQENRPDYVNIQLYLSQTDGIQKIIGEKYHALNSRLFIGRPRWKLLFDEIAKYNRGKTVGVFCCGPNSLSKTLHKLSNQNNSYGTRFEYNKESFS
Chain of NADPH oxidase 2 (Homo sapiens) (P04839 whole entry, looked up): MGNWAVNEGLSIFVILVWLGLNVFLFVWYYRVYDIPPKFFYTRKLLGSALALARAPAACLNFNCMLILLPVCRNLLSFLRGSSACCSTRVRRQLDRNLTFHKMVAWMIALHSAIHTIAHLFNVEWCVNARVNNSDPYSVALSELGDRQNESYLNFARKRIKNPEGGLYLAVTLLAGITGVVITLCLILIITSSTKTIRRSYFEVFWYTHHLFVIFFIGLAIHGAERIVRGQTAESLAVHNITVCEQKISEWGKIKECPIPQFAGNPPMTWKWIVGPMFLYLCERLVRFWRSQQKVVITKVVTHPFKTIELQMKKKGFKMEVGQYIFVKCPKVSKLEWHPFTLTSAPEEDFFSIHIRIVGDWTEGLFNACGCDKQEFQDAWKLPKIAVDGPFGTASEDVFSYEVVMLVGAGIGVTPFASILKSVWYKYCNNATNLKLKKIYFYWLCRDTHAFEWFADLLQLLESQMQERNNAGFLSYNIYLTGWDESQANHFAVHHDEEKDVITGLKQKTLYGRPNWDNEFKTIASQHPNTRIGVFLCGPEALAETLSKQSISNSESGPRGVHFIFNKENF

With `CC(C)[Si]1(C(C)C)OCc2cc(C3CC3)nc(CCc3ccccc3)c21`, the z-score in assay [1] was -0.102 (inactive) and -0.904 (inactive); in assay [3], 0.922 (inactive) and 0.437 (inactive); in assay [4], 0.742 (inactive) and 0.438 (inactive); in [5] it was -0.416 (inactive) and -0.978 (inactive); in assay [6], 0.309 (inactive) and -0.401 (inactive); in [7], -0.295 and -0.326. Besides, the z-score in assay [8] was 2.57 (inactive) and -0.368 (inactive); in assay [9], 1.14 (inactive) and 1.35 (inactive); in [10], -0.319 and -2.87; in assay [11], -0.351 and -0.69; in assay [12] it was 0.193 and -0.871; in [13], 0.498 and 0.203. Further, the z-score in assay [14] is -2.57 and -2.81; in assay [15] it was -0.48 and -3.77; in assay [16], -1.5 and -2.69; in [17] it was -0.186 (inactive) and -0.575 (inactive); in [18], -0.14 and -0.902; in assay [19], 0.245 and -0.582. Moreover, the z-score in assay [20] was 1.12 (inactive) and 1.39 (inactive). The composite z-score in assay [2] was 0.111 and -0.235.

`C=CCN(C(=O)C(c1cccs1)N(CCOCCO)C(=O)/C=C\C(=O)O)c1ccc(OC)cc1` (stereo not given): the z-score in [1] was 3.55 (inactive) and 2.87 (inactive); in assay [3] it was 0.195 (inactive) and -0.888 (inactive); in [4], -0.567 (inactive) and -0.967 (inactive); in [5], 0.0684 (inactive) and -1.43 (inactive); in assay [6] it was -0.922 (inactive) and -0.842 (inactive); in assay [7] it was 2.24 and 0.28. Moreover, the z-score in assay [8] was 0.118 (inactive) and -0.448 (inactive); in [9], -0.578 (inactive) and -1.19 (inactive); in [10], -0.0456 and 0.0347; in assay [11], 0.995 and 1.98; in assay [12] it was 0.372 and -0.509; in assay [13], 1.23 and 0.751. Further, the z-score in assay [14] was 1.3 and 1.57; in [15] it was 0.566 and 0.95; in assay [16], 0.506 and 1.39; in assay [17], -2.4 (inactive) and 1.53 (inactive); in assay [18], -0.0898 and 0.302; in [19] it was -1.19 and 0.702. Further, the z-score in assay [20] was 0.18 (inactive) and 0.294 (inactive). In addition, the composite z-score in [2] is -0.262 and -0.142.

For `O=C(NN=C1C[C@@H](O)[C@@H](O)[C@@H]2[C@@H]3C(=O)N(Cc4ccc5c(c4)OCO5)C(=O)[C@@H]3CC[C@H]12)OCc1ccccc1`, the z-score in assay [1] was 1.2 (inactive); in [3], 37 (active); in [4] it was 14.8 (active); in assay [5] it was 0.833 (inactive); in assay [6] it was 1.24 (inactive); in [7], -0.241. Also, the z-score was -1.32 (inactive) in assay [8]; 0.0354 (inactive) in assay [9]; 0.664 in [10]; 0.356 in assay [11]; -0.263 in [12]; 0.339 in assay [13]. Moreover, the z-score is 0.172 in assay [14]; 0.102 in assay [15]; 1.3 in [16]; 0.415 (inactive) in assay [17]; 0.559 in assay [18]; -1.79 in [19]. Moreover, the z-score in assay [20] is -0.31 (inactive). Moreover, in assay [2], the composite z-score came out at 0.126.

Regarding `C=C[C@@H](C)[C@@H](O)c1ccc(OCCO)cc1`, the z-score in assay [1] was 0.155 (inactive) and 1.8 (inactive); in [3], 1.23 (inactive) and 0.481 (inactive); in [4] it was 0.568 (inactive) and -0.311 (inactive); in assay [5] it was 0.321 (inactive) and -0.929 (inactive); in assay [6], 0.281 (inactive) and -0.873 (inactive); in [7], 0.0021 and 0.856. Moreover, the z-score is -0.228 (inactive) and -0.985 (inactive) in assay [8]; -0.115 (inactive) and -0.247 (inactive) in [9]; -0.0389 and -0.521 in assay [10]; -0.61 and 0.227 in assay [11]; 0.513 and 0.464 in assay [12]; -0.976 and 0.692 in assay [13]. Also, the z-score in assay [14] was 0.958 and -0.872; in assay [15], -0.754 and 0.96; in [16], 0.299 and 1.09; in assay [17], -0.82 (inactive) and -0.165 (inactive); in [18], -0.0815 and 0.346; in assay [19], 0.287 and -0.925. Moreover, in assay [20], the z-score is 0.175 (inactive) and -0.652 (inactive). For the same molecule, the composite z-score in [2] is -0.237 and -0.102.

With `C[C@@H]1CC[C@H]2C(=O)O[C@H](CN=[N+]=[N-])CN2[C@H]1c1ccc(Br)cc1`, the z-score in [1] was -1.87 (inactive) and -0.609 (inactive); in [3], -0.1 (inactive) and 2.08 (inactive); in assay [4], 0.23 (inactive) and 1.03 (inactive); in assay [5], 0.124 (inactive) and 0.564 (inactive); in [6] it was -0.12 (inactive) and 0.491 (inactive); in assay [7], -0.524 and -0.466. Also, the z-score is 0.993 (inactive) and 0.995 (inactive) in assay [8]; -0.0537 (inactive) and -0.184 (inactive) in [9]; -0.124 and 0.779 in [10]; -2.47 and 0.677 in assay [11]; -0.805 and -0.0793 in assay [12]; -2.75 and -0.113 in assay [13]. Further, the z-score is -3.4 and -0.0115 in assay [14]; -3.07 and 0.163 in assay [15]; -2.47 and 0.365 in assay [16]; -0.136 (inactive) and 0.265 (inactive) in [17]; -0.867 and 0.0245 in [18]; -1.02 and 0.242 in assay [19]. The z-score in assay [20] was -0.854 (inactive) and 0.459 (inactive). For the same molecule, the composite z-score in assay [2] was 0.0457 and -0.284.

On to `C=CCN(C(=O)C1N(CCOCCO)C(=O)C2C(C(=O)O)C3C=CC21O3)C(C)(C)C` (stereo not given), for which the z-score in [1] is -0.265 (inactive) and -0.45 (inactive); in [3] it was 0.901 (inactive) and -0.5 (inactive); in [4], 0.264 (inactive) and 0.438 (inactive); in [5], -0.944 (inactive) and -0.84 (inactive); in assay [6], -0.305 (inactive) and -0.108 (inactive); in [7] it was 0.0267 and 0.353. For the same molecule, the z-score in [8] was 0.388 (inactive) and 0.883 (inactive); in assay [9], 0.292 (inactive) and -0.3 (inactive); in assay [10] it was 1.19 and -0.295; in [11] it was -0.186 and -0.328; in [12], 0.0948 and -1.23; in [13], 0.108 and 0.442. In addition, the z-score was 1.01 and 0.916 in [14]; -0.114 and 0.817 in [15]; -0.58 and -0.767 in assay [16]; -0.693 (inactive) and -0.523 (inactive) in assay [17]; -0.691 and 0.591 in assay [18]; 1.93 and 0.501 in assay [19]. The z-score in assay [20] is 0.161 (inactive) and -0.73 (inactive). Further, the composite z-score in assay [2] is -0.161 and -0.695.

For `CC(C)CON=C1C[C@@H](O)[C@@H](O)[C@@H]2[C@@H]3C(=O)N(c4cccc(Oc5ccccc5)c4)C(=O)[C@@H]3CC[C@H]12`, the z-score in [1] was 0.525 (inactive); in assay [3] it was -0.436 (inactive); in assay [4], 0.0644 (inactive); in assay [5], 0.388 (inactive); in [6], 0.158 (inactive); in assay [7], -0.157. For the same molecule, the z-score in assay [8] is -0.831 (inactive); in assay [9], 0.11 (inactive); in assay [10], -0.144; in assay [11] it was 0.259; in assay [12], 0.425; in assay [13] it was -0.641. The z-score in [14] is 0.957; in assay [15], -0.0145; in [16], 1.34; in [17], 0.461 (inactive); in assay [18], 0.288; in [19], -0.309. The z-score in [20] was -0.0819 (inactive). This molecule also yielded a composite z-score in [2] of -0.298.
